This note sets out measurements from PubChem BioAssay.

The nature of test [1]: NFkB reporter suppression in cystic fibrosis bronchial cells – cell-based, uHTS hits, panel, cytotoxicity readout, dose response (AID 624344). Particulars: CF bronchial epithelial cells, PAF-induced NFkB reporter inhibition, with PAF, run 1; at 79 µM (top of the series) unless noted.
Experiment in test [2]: as above
To be noted: CF bronchial epithelial cells, PAF-induced NFkB reporter inhibition, with PAF, run 2; at 79 µM (top of the series) unless noted.

One may read the inhibition as the change of the read-out against control, counted positive when it falls. As for `C[C@]12CCC(O)CC1CCC1C2CC[C@]2(C)C(c3cc(C(F)(F)F)n[nH]3)CCC12` (some centres undefined), the inhibition was 121% in test [1] and 99.6% in test [2].
As to `Cn1c(Sc2ccc(Br)cc2)c(C=O)c2ccccc21`, the inhibition in test [1] came to 108%; in test [2] it was 112%.
Take `COc1ccc(-c2cc(=O)oc3cc(OC(=O)C4CCCCC4)c(Cl)cc23)cc1`: the values for the inhibition in test [1] and in test [2] were 117% and 102%, respectively.
Turning to `Cc1ccc2c(c1)C(=O)C(=O)N2Cc1ccc(C(F)(F)F)cc1`, the inhibition in test [1] is 111%; in test [2] it was 100%.
Regarding `O=[N+]([O-])c1cccc(NC(=S)Nc2nc(-c3ccccc3Cl)cs2)c1`, the figures for the inhibition in test [1] and in test [2] were 108% and 99.8%, respectively.
As for `O=C1NC(=S)N/C1=C\c1cccnc1`, the inhibition in test [1] turned out to be 99.3%; in test [2], 99.2%.
`Fc1ccccc1-c1csc(=Nc2cccnc2)n1CCCn1ccnc1`: the inhibition in test [1] turned out to be 116%; in test [2], 94.9%.
Consider `CCOc1cc2c(cc1O)C(=NO)CC1C2CCC2(C)C(O)CCC12` (centres undefined), for which the inhibition in test [1] came to 103%; in test [2] it was 112%.
On to `CCC1(O)C(=O)OCc2c1cc1n(c2=O)Cc2cc3cc(O)ccc3nc2-1` (centres undefined), for which the results for the inhibition in test [1] and in test [2] were 106% and 88.8%, respectively.
As to `O=C1C=C(NC2=CC3OC(c4ccccc4)OCC3OC2=O)CCC1` (centres undefined), the results for the inhibition in test [1] and in test [2] were 103% and 111%, respectively.
`O=S(=O)(c1cccc2cnccc12)N1CCCNCC1`: the inhibition was 116% in test [1] and 105% in test [2].
As for `c1cc(-c2nnc3sc(C4CCCCC4)nn23)ccn1`, the inhibition in test [1] was 102%; in test [2] it was 109%.
Consider `CCCn1c(-c2nonc2N)nc2ccccc21`, for which the inhibition in test [1] is 99.6%; in test [2], 95.5%.
In the case of `COc1ccc(C(=O)Nc2cccc(NC(=O)c3ccc(OC)c(OC)c3)n2)cc1OC`, the values for the inhibition in test [1] and in test [2] were 106% and 102%, respectively.
For the compound `CC(=O)Nc1ccc(S(=O)(=O)N2c3ccccc3C(C)=CC2(C)C)cc1`, the values for the inhibition in test [1] and in test [2] were 93.9% and 56.4%, respectively.
In the case of `CCNC(=O)C1(C)CCCN(Cc2ccc(-c3ccccc3)o2)C1` (centres undefined), the inhibition was 94% in test [1] and 74.8% in test [2].
With `CC(=O)c1c(O)cc2c3c1OC(C)(C)C1CCC(C)(CC31)O2` (centres undefined), the inhibition was determined as 111% in test [1] and 99% in test [2].
Take `C=C1C(=O)[C@]23C[C@H]1CC[C@H]2[C@]1(C)[C@@H](O)CC[C@@](C)(C(=O)O)[C@H]1C[C@@H]3O`: the inhibition in test [1] amounted to 98.4%; in test [2], 103%.
Take `COc1ccc(S(=O)(=O)N2c3cc(C)ccc3OCC2C(C)(C)C)cc1` (centres undefined): the values for the inhibition in test [1] and in test [2] were 103% and 81.9%, respectively.
In the case of `Brc1ccc2ncnc(NCc3ccccc3)c2c1`, the inhibition was 108% in test [1] and 104% in test [2].
As for `Cc1ccc(NC(=O)Nc2cccc([N+](=O)[O-])c2)cc1F`, the inhibition turned out to be 102% in test [1] and 113% in test [2].
The matching figures for `O=C1CC(=O)OC(c2ccc([N+](=O)[O-])cc2)O1`: 101% and 94.3%.
The matching figures for `COc1ccc(-c2ccccc2[C@H]2[C@@H]3C=CC[C@@H](C)[C@@H]3C(=O)N2Cc2ccccc2)cc1`: 102% and 108%.
As to `COc1ccc(NC(=O)c2cc3c(-c4ccc(OC)c(OC)c4)nn(C)c3s2)cc1OC`, the inhibition in test [1] amounted to 107%; in test [2] it was 101%.
Regarding `O=C(c1ccc(O)c(Br)c1)c1cc(Br)ccc1O`, the inhibition was determined as 105% in test [1] and 109% in test [2].
Consider `CNc1ccc2ncc(-c3cccc(C(=O)N(C)C)c3)n2n1`, for which the inhibition in test [1] is 111%; in test [2], 106%.
Turning to `Cc1ccc(C(=O)Nc2cccc(C(F)(F)F)c2)cc1NC(=O)c1ccno1`, the inhibition in test [1] was 86.8%; in test [2] it was 111%.
For the compound `CC(C)C[C@@H](CN1CCCC1CN1C(=S)NC[C@@H]1Cc1ccc(O)cc1)N1C[C@H](Cc2ccc(O)cc2)N(CC2CCCCC2)C1=S` (some centres undefined), the inhibition in test [1] is 102%; in test [2], 107%.
For `O=C(COC(=O)c1ccc2[nH]c3c(c2c1)CCCC3)Nc1ccccc1Cl`, the inhibition in test [1] stood at 65.7%; in test [2] it was 69.7%.
As to `CCOc1cc2c(cc1O)C(=NOC)CC1C2CCC2(C)C(O)CCC12` (centres undefined), the inhibition in test [1] is 74%; in test [2] it was 94.3%.
The matching figures for `Cc1ccc(S(=O)(=O)Nc2cccc3ncccc23)s1`: 107% and 97%.
The matching figures for `Cc1ccc(-c2cc(C(=O)N/N=C/c3c(C)nn(-c4ccccc4)c3C)[nH]n2)cc1`: 62.7% and 88.3%.
Regarding `Oc1ccc(Nc2ncnc3scc(-c4ccccc4)c23)cc1`, the inhibition in test [1] is 56%; in test [2] it was 41%.
Turning to `CC(C)=CCc1c(O)cc(O)c2c1OC(c1ccc(O)cc1)CC2=O` (centres undefined), the inhibition in test [1] was determined as 93.2%; in test [2], 108%.
The corresponding values for `Cc1ccc2[nH]cc(C(=O)CCl)c2c1` are 60.6% and 72%.
Regarding `CCCCCCc1cc2cc(C(=O)Nc3ccccc3OC)c(=O)oc2cc1O`, the inhibition is 2.45% in test [1] and 66.2% in test [2].
For the compound `Nc1ncnc(N2CCc3ccccc32)c1[N+](=O)[O-]`, the inhibition in test [1] came out at 115%; in test [2], 103%.
For `Cc1cccc(NC(=O)c2nc[nH]c2C(=O)NCCCNC(=O)c2[nH]cnc2C(=O)Nc2cccc(C)c2)c1`, the inhibition in test [1] stood at 97.6%; in test [2], 75.5%.
Consider `CC(=O)c1ccc(-n2c(C)c(C(C)=O)c3cc(O)ccc32)cc1`, for which the inhibition was 56.2% in test [1] and 74.6% in test [2].
As to `Fc1cccc(Cl)c1/C=N/Nc1c(Cl)cncc1Cl`, the inhibition in test [1] came to 101%; in test [2] it was 104%.
The corresponding values for `Cc1ccc(N=Cc2cc3c(cc2O)OC(N)=C(C#N)C3c2ccccc2)cc1` (centres undefined) are 79.8% and 60.7%.
For `COc1ccc(S(=O)(=O)N2c3ccc(F)cc3CCC2C)cc1` (centres undefined), the inhibition in test [1] is 98.8%; in test [2] it was 71.7%.
